The values that follow come from ChEMBL document CHEMBL3433997, “St. Jude Leishmania screening dataset” (2016).

Usually inhibition stands for the drop in the measured response relative to a control, in per cent.

Holding throughout (format): functional
Assay [1] addresses Solute carrier family 2, facilitated glucose transporter member 1 (Homo sapiens) (UniProt P11166). Put plainly: ST_JUDE_LEISH: Cytotoxicity at 2uM final concentration against transgenic Leishmania Mexicana promastigotes LmGLUT1 that are glucose transport deficient and complemented with the human glucose transporter GLUT1. Activity is measured by DNA content using SYBR green in vitro.

Assay [2] has as its target Hexose transporter 1 (Plasmodium falciparum) (UniProt O97467). In words: ST_JUDE_LEISH: Cytotoxicity at 2uM final concentration against transgenic Leishmania Mexicana promastigotes LmPfHT that are glucose transport deficient and complemented with the Plasmodium falciparum hexose transporter. Activity is measured by DNA content using SYBR green in vitro.
The target in assay [3] is Glucose transporter (Leishmania mexicana) (UniProt O61059). In words: ST_JUDE_LEISH: Cytotoxicity at 2uM final concentration against transgenic Leishmania Mexicana promastigotes LmGT2 that are glucose transport deficient and complemented with the L. Mexicana glucose transporter 2. Activity is measured by DNA content using SYBR green in vitro.

Solute carrier family 2, facilitated glucose transporter member 1 (Homo sapiens), sequence (P11166 whole entry): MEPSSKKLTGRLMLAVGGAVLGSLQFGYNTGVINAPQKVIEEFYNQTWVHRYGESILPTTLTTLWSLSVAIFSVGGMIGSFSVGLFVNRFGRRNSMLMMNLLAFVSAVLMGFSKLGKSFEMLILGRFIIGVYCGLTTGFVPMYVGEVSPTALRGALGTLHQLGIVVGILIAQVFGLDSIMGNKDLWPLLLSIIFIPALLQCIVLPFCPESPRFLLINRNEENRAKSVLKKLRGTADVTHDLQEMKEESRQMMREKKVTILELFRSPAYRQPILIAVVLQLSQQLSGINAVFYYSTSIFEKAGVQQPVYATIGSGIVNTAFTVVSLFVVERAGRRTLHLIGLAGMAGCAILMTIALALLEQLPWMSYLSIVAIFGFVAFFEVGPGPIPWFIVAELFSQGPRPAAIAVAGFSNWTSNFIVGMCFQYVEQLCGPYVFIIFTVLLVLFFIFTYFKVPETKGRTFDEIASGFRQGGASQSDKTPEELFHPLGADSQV

Take `O=C(c1ccccc1)N1CCC(CN2CCOC(c3ccccc3)(c3ccccc3)C2)CC1`: the inhibition came to 3.71% in assay [1], 3.92% in assay [2] and 2.8% in assay [3].
As for `N#CCSc1nnc(-c2ccccc2)c2ccccc12`, the inhibition is 2.6% in assay [1], 9.44% in assay [2] and -0.1% in assay [3].
Regarding `Cc1cc(-c2ccc3c(c2)CC[C@@H](N[C@@H](C)c2ccccc2)C3)cnc1N`, the inhibition worked out at 4.92% in assay [1], 1.71% in assay [2] and 2.23% in assay [3].
In the same order, the values of `Cc1cc(=NN=Cc2ccc(F)cc2)c2cc(F)ccc2[nH]1` are 2.6%, 3.14% and -7.33%.
As to `CC(C)(C)c1ccc(CN2CCC(CNC(=O)c3cc(-c4cccc(Cl)c4)cs3)C2)cc1` (centres undefined), the inhibition in assay [1] turned out to be 16.7%; in assay [2], 3.66%; in assay [3] it was 1.5%.
Regarding `CCC(C)c1ccc(-n2c(Nc3ccccc3)nc3cc(S(N)(=O)=O)ccc32)cc1` (centres undefined), the inhibition came to 12.3% in assay [1], 6.89% in assay [2] and 5.77% in assay [3].
Take `COc1ccc(-c2cnc3[nH]cc(-c4ccncc4)c3c2)cc1OC`: the inhibition in assay [1] was determined as 68.3%; in assay [2], 72.8%; in assay [3], 65.3%.
On to `Cn1c(N)c(C(=O)CSc2nnc(-c3cccs3)n2Cc2ccccc2)c(=O)n(C)c1=O`, for which the results for the inhibition in assay [1], in assay [2] and in assay [3] were 10.1%, 8.98% and 8.86%, respectively.
With `CCn1ccc2c(N3CCCC3=O)cc(C(=O)N[C@@H](Cc3ccccc3)[C@H](O)CNC(C)(C)CCCC(C)C)cc21`, the inhibition in assay [1] turned out to be 0%; in assay [2], 0.39%; in assay [3], 0.34%.
As for `Brc1ccsc1-c1nc(NCCC(c2ccccc2)c2ccccc2)no1`, the figures for the inhibition in assay [1], in assay [2] and in assay [3] were -0.74%, 0.55% and 0.06%, respectively.
Regarding `COc1ccc(C2C(C(=O)Nc3cc(Cl)c(OC)cc3OC)c3ccccc3C(=O)N2C)cc1` (centres undefined), the inhibition in assay [1] was 0.28%; in assay [2], 1.49%; in assay [3], -1.07%.
Turning to `COc1cc2c(=O)c(Cc3ccc(Cl)cc3)c(C)[nH]c2cc1F`, the inhibition in assay [1] is 2.09%; in assay [2] it was 3.31%; in assay [3], 0.73%.
For `O=C(NC1CCN(Cc2cccc(C(F)(F)F)c2)CC1)c1ccc(-c2cccc(Cl)c2)s1`, the results for the inhibition in assay [1], in assay [2] and in assay [3] were 3.3%, 2.49% and 5.19%, respectively.
On to `CCn1ncc2c(NC3CCOCC3)c(CNC(=O)c3ccnn3C)c(C)nc21`, for which the inhibition in assay [1] stood at 3.11%; in assay [2], 2.89%; in assay [3] it was 0.31%.
In the same order, the values of `CN(Cc1cccc(O)c1)C1CCN(c2cc(NC(=O)c3ccc(F)cc3)ccn2)CC1` are 2.02%, 3.1% and 3.78%.
Take `CC(C)Cn1cc2c(ccc3nc(N)nc(N)c32)n1`: the inhibition in assay [1] was 1.25%; in assay [2], 0.94%; in assay [3] it was 0.32%.
In the case of `CC(C)(C)OC(=O)NCC(=O)N(Cc1ccccc1)Cc1ccccc1`, the inhibition was 4.96% in assay [1], 4.38% in assay [2] and 3.73% in assay [3].
For the compound `COc1ccc(NC(=O)/C=C/c2cc(F)cc(C(F)(F)F)c2)cc1OCCN(C(C)C)C(C)C`, the inhibition was determined as 9.32% in assay [1], 9.92% in assay [2] and 6.4% in assay [3].
As for `c1ccc(C2CCN(Cc3ccc(-c4c[nH]c5nc(NC6CCCC6)ncc45)cc3)CC2)cc1`, the values for the inhibition in assay [1], in assay [2] and in assay [3] were 2.79%, 2.07% and 1.65%, respectively.
In the case of `COc1cc(N(Cc2ccc(F)cc2)C(=O)c2ccc(-c3ccccc3)cc2)ccc1OCCN1CCCC1`, the inhibition in assay [1] was determined as 9.7%; in assay [2] it was 5.41%; in assay [3], 7.12%.
In the case of `CN1CCN(CC(O)CNC(=O)Nc2ccc(Cl)cc2)CC1` (centres undefined), the inhibition in assay [1] stood at 5.3%; in assay [2], 5.03%; in assay [3], 2.94%.
In the case of `CCN(CC)CCCC(C)Nc1nc(C=Cc2ccc(Br)cc2)nc2cc(Cl)ccc12` (centres undefined), the figures for the inhibition in assay [1], in assay [2] and in assay [3] were 11%, 9.25% and 10.2%, respectively.
The corresponding values for `COc1ccc(-c2nonc2NC(=O)c2cccc(C)c2)cc1OC` are 11.9%, 10.7% and 10.1%.
Take `Cc1ccc2nc(C)n(C3CCN(C(=O)C4(c5ccccc5)CC4)CC3)c2c1`: the figures for the inhibition in assay [1], in assay [2] and in assay [3] were 5.47%, 6.02% and 5.27%, respectively.
In the same order, the values of `CC1(C)N=C(N)N=C(N)N1OCCCOc1cccc(C(=O)O)c1` are 5.03%, 5.61% and 3.22%.
For `CC(=O)Nc1ccc(C(=O)Nc2cccc(-c3ccc(-c4nc5cc(C(F)(F)F)ccc5[nH]4)s3)c2)cn1`, the inhibition in assay [1] came out at 3.05%; in assay [2], 3.45%; in assay [3], 4.26%.
The corresponding values for `CC(Cc1ccc(NC(=O)c2ccc(CC(C)NCc3ccc(Cl)cc3)cc2)cc1)NCCc1cccc(Cl)c1` (centres undefined) are 10.3%, 6.78% and 1.33%.
Consider `CNC(=O)c1cnc(Nc2ccc(N3CCN(C)CC3)cc2)nc1Nc1cccc([N+](=O)[O-])c1`, for which the inhibition in assay [1] was 2.86%; in assay [2] it was -0.17%; in assay [3] it was 1.22%.
The corresponding values for `NC1=NC(c2ccccc2)(c2ccccc2)C(=O)N1CCOc1ccccc1` are 1.06%, 0.96% and 2%.
In the case of `Cc1cc(NC2CCCC2)nc(Nc2ccccc2F)n1`, the inhibition stood at 11.8% in assay [1], 4.74% in assay [2] and 2.95% in assay [3].
In the case of `COc1ccc2c(=NN=Cc3cccc(F)c3)cc(C)[nH]c2c1`, the values for the inhibition in assay [1], in assay [2] and in assay [3] were -1.29%, 4.27% and 1.95%, respectively.
With `Cc1sc(CNCCCNc2cc(=O)c3ccccc3[nH]2)c(C(F)(F)F)c1C`, the inhibition is -2.84% in assay [1], -0.65% in assay [2] and -0.52% in assay [3].
`O=C(/C=C/c1ccc(Cl)c(Cl)c1)N1CCC(NCc2ccc3[nH]ccc3c2)CC1`: the inhibition in assay [1] was found to be 4.05%; in assay [2], 4.06%; in assay [3], 0.76%.
The corresponding values for `Cc1ccc(NC(=O)c2ccc(Cl)cc2)cc1-c1ccc(C(=O)Nc2ccncc2)cc1` are -1.61%, 1.31% and 0.29%.
For the compound `Cc1ccc(C(CC(=O)Nc2nccs2)c2ccc(OC(C)C)cc2)cc1` (centres undefined), the inhibition in assay [1] was -1.83%; in assay [2] it was 0.63%; in assay [3], -1.31%.
The corresponding values for `CS(=O)(=O)Nc1ccc(-c2cnc3[nH]cc(-c4ccc(C(=O)O)cc4)c3c2)cc1` are 8.98%, 9.93% and 8.74%.
In the case of `O=C(Nc1ccc(Cl)c(Cl)c1)C1CCC(=O)N1[C@@H](Cc1ccccc1)C(=O)NCCc1ccc(Cl)cc1` (some centres undefined), the inhibition was found to be 0.51% in assay [1], 0.41% in assay [2] and 1.43% in assay [3].
With `NS(=O)(=O)c1cccc(Nc2nccc(-c3cnn4ncccc34)n2)c1`, the values for the inhibition in assay [1], in assay [2] and in assay [3] were 50.6%, 76.5% and 64.8%, respectively.
In the same order, the values of `Cn1cnc(CCNC(=O)c2cccc(-c3cccc(-c4nc5cc(C(F)(F)F)ccc5[nH]4)c3)c2)c1` are -1.68%, 1% and -2.49%.
Regarding `CC(C)(C)c1cc(C(=O)Nc2ccc(C(=N)N)cc2)c(O)c(C(C)(C)C)c1`, the inhibition was -0.84% in assay [1], 3.05% in assay [2] and 1.59% in assay [3].
With `N#Cc1ccc(NC(=O)N2CCCN(CCCCCNC(=O)/C=C/c3ccc(Cl)c(Cl)c3)CC2)cc1`, the inhibition in assay [1] came out at 1.89%; in assay [2] it was 1.77%; in assay [3], 5.16%.
For `Cc1c(Br)cc2nc(-c3ccc(C(=O)NC4CCN(Cc5ccccc5)CC4)cc3)[nH]c2c1C`, the inhibition was found to be 1.63% in assay [1], 1.85% in assay [2] and 0.51% in assay [3].
As to `COc1ccc(C2C(C(=O)Nc3ccc(C)c(F)c3)c3cc(OC)c(OC)cc3C(=O)N2C)cc1` (centres undefined), the inhibition turned out to be 2.11% in assay [1], 3.41% in assay [2] and 3.34% in assay [3].
On to `COc1ccc(-c2ccccc2OCCCNc2nc(NCCc3ccc(O)cc3)nc(N3CCNCC3)n2)cc1`, for which the inhibition in assay [1] worked out at 1.12%; in assay [2] it was 3.49%; in assay [3] it was 2.75%.
Take `Clc1cc(Nc2ccnc3ccc(Br)cc23)ccc1Oc1ccc2ccccc2c1Cl`: the results for the inhibition in assay [1], in assay [2] and in assay [3] were 2.41%, 5.44% and 1.22%, respectively.
As for `Clc1ccc(CNCCCCCCNCc2ccc(Cl)cc2)cc1`, the inhibition in assay [1] was -1.01%; in assay [2], 1.71%; in assay [3], -1.04%.
`CN(C)Cc1ccc(-c2cccc(NC(=O)c3ccc(Cl)cc3)c2)cc1`: the inhibition in assay [1] is -2.32%; in assay [2] it was -0.06%; in assay [3], 0.23%.
In the same order, the values of `CCNc1cc(C(=O)N[C@@H](Cc2ccccc2)[C@H](O)CNC(C)CCCC(C)C)cc(N2CCCS2(=O)=O)c1` (some centres undefined) are 2.83%, 1.89% and 2.08%.
